Where “and” joins values, the source holds several entries; their conditions need not be identical. Equal values may be shown once. About 2,000 (36%) of roughly 5,500 compounds were called active. About 18% were inconclusive and are not listed. Some of the results follow. Values without a mark were called inactive. No stated cut-off is given here; in the data, active means normalized growth mostly below about 0.91 (no sharp cut-off); inconclusive means no clear call, values can overlap the other calls; inactive means mostly above about 0.92.
Assay: chemical genetic growth profiling, strain panel (AID 1159580);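 further: tested at 20 µM; growth read once vehicle control cultures reached saturation at 30 °C; 1 = growth at the plate median or of vehicle wells; lower values mean less growth of the strain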
Settings: S. cerevisiae deletion strains, growth OD

**Q.** Which normalized growth (locus YAL013W, strain DEP1, hits give low values) does the source give for `COc1cc(NC(C)CCCN)c2ncccc2c1` (configuration not stated) here?
**A.** 1

**Q.** And the normalized growth (locus YAL021C, strain ccr4, hits give low values)?
**A.** 0.972

**Q.** What about the normalized growth (locus YAL026C, strain drs2, hits give low values) of the same compound?
**A.** 1.02

**Q.** What about the normalized growth (locus YAL030W, strain snc1, hits give low values) of the same compound?
**A.** 0.999

**Q.** And the normalized growth (locus YBL061C, strain skt5, hits give low values)?
**A.** 1

**Q.** What about the normalized growth (locus YBR009C, strain hhf1, hits give low values) of the same compound?
**A.** 1.07

**Q.** What about the normalized growth (locus YBR021W, strain FUR4, hits give low values) of the same compound?
**A.** 0.988

**Q.** What about the normalized growth (locus YBR023C, strain chs3, hits give low values) of the same compound?
**A.** 1.02

**Q.** What about the normalized growth (locus YBR171W, strain sec66, hits give low values) of the same compound?
**A.** 1.01

**Q.** And the normalized growth (locus YBR229C, strain ROT2, hits give low values)?
**A.** 1

**Q.** And the normalized growth (locus YBR231C, strain swc5, hits give low values)?
**A.** 0.984

**Q.** What about the normalized growth (locus YBR279W, strain paf1, hits give low values) of the same compound?
**A.** 1.01

**Q.** What about the normalized growth (locus YCL011C, strain gbp2, hits give low values) of the same compound?
**A.** 1.01

**Q.** And the normalized growth (locus YCL016C, strain dcc1, hits give low values)?
**A.** 1.02

**Q.** What about the normalized growth (locus YCL029C, strain bik1, hits give low values) of the same compound?
**A.** 1.02

**Q.** What about the normalized growth (locus YCL061C, strain MRC1, hits give low values) of the same compound?
**A.** 1

**Q.** And the normalized growth (locus YCL069W, strain vba3, hits give low values)?
**A.** 1.01

**Q.** What about the normalized growth (locus YCR088W, strain abp1, hits give low values) of the same compound?
**A.** 1

**Q.** What about the normalized growth (locus YDL005C, strain med2, hits give low values) of the same compound?
**A.** 1

**Q.** What about the normalized growth (locus YDL035C, strain GPR1, hits give low values) of the same compound?
**A.** 1

**Q.** And the normalized growth (locus YDL040C, strain nat1, hits give low values)?
**A.** 1

**Q.** And the normalized growth (locus YDL074C, strain BRE1, hits give low values)?
**A.** 1.01

**Q.** And the normalized growth (locus YDL101C, strain DUN1, hits give low values)?
**A.** 1.02

**Q.** And the normalized growth (locus YDL134C, strain PPH21, hits give low values)?
**A.** 1.01

**Q.** What about the normalized growth (locus YDL185W, strain tfp1, hits give low values) of the same compound?
**A.** 1.01

**Q.** What about the normalized growth (locus YDL192W, strain arf1, hits give low values) of the same compound?
**A.** 1.01

**Q.** And the normalized growth (locus YDR001C, strain nth1, hits give low values)?
**A.** 1.01

**Q.** And the normalized growth (locus YDR069C, strain doa4, hits give low values)?
**A.** 0.977

**Q.** What about the normalized growth (locus YDR101C, strain arx1, hits give low values) of the same compound?
**A.** 1

**Q.** And the normalized growth (locus YDR137W, strain rgp1, hits give low values)?
**A.** 1.03

**Q.** And the normalized growth (locus YDR150W, strain NUM1, hits give low values)?
**A.** 1.01

**Q.** And the normalized growth (locus YDR159W, strain sac3, hits give low values)?
**A.** 0.993

**Q.** What about the normalized growth (locus YDR162C, strain NBP2, hits give low values) of the same compound?
**A.** 1.01

**Q.** What about the normalized growth (locus YDR195W, strain ref2) of the same compound?
**A.** 0.99

**Q.** And the normalized growth (locus YDR297W, strain sur2, hits give low values)?
**A.** 1

**Q.** What about the normalized growth (locus YDR318W, strain mcm21, hits give low values) of the same compound?
**A.** 1

**Q.** What about the normalized growth (locus YDR334W, strain swr1, hits give low values) of the same compound?
**A.** 1.01

**Q.** And the normalized growth (locus YDR335W, strain msn5, hits give low values)?
**A.** 1

**Q.** What about the normalized growth (locus YDR388W, hits give low values) of the same compound?
**A.** 1.02

**Q.** And the normalized growth (locus YDR392W, strain spt3, hits give low values)?
**A.** 0.875

**Q.** And the normalized growth (locus YDR502C, strain sam2, hits give low values)?
**A.** 1

**Q.** What about the normalized growth (locus YEL003W, strain gim4, hits give low values) of the same compound?
**A.** 1.01

**Q.** What about the normalized growth (locus YEL037C, strain rad23, hits give low values) of the same compound?
**A.** 1.02

**Q.** And the normalized growth (locus YEL061C, strain CIN8 (second series), hits give low values)?
**A.** 1

**Q.** What about the normalized growth (locus YEL061C, strain CIN8, hits give low values) of the same compound?
**A.** 1

**Q.** And the normalized growth (locus YER015W, strain faa2, hits give low values)?
**A.** 0.989

**Q.** And the normalized growth (locus YER016W, strain bim1, hits give low values)?
**A.** 0.995

**Q.** What about the normalized growth (locus YER110C, hits give low values) of the same compound?
**A.** 1.01

**Q.** What about the normalized growth (locus YER111C, strain swi4, hits give low values) of the same compound?
**A.** 1.01

**Q.** And the normalized growth (locus YER155C, strain BEM2 (second series), hits give low values)?
**A.** 0.859 (active)

**Q.** What about the normalized growth (locus YER155C, strain BEM2, hits give low values) of the same compound?
**A.** 0.999

**Q.** What about the normalized growth (locus YER167W, strain BCK2, hits give low values) of the same compound?
**A.** 1.01

**Q.** What about the normalized growth (locus YFR010W, strain ubp6, hits give low values) of the same compound?
**A.** 1.01

**Q.** And the normalized growth (locus YGL078C, strain dbp3, hits give low values)?
**A.** 1.01

**Q.** What about the normalized growth (locus YGL086W, strain mad1, hits give low values) of the same compound?
**A.** 0.981

**Q.** What about the normalized growth (locus YGL167C, strain pmr1, hits give low values) of the same compound?
**A.** 1.01

**Q.** And the normalized growth (locus YGL173C, strain kem1, hits give low values)?
**A.** 1.02

**Q.** What about the normalized growth (locus YGL227W, strain vid30, hits give low values) of the same compound?
**A.** 0.999

**Q.** What about the normalized growth (locus YGL240W, strain doc1, hits give low values) of the same compound?
**A.** 0.985

**Q.** What about the normalized growth (locus YGL248W, strain PDE1, hits give low values) of the same compound?
**A.** 1.01

**Q.** What about the normalized growth (locus YGL253W, strain hxk2, hits give low values) of the same compound?
**A.** 1.03

**Q.** And the normalized growth (locus YGR078C, strain PAC10, hits give low values)?
**A.** 1.02

**Q.** What about the normalized growth (locus YGR135W, strain pre9, hits give low values) of the same compound?
**A.** 0.991

**Q.** And the normalized growth (locus YGR229C, strain SMI1, hits give low values)?
**A.** 1.01

**Q.** What about the normalized growth (locus YGR252W, strain gcn5, hits give low values) of the same compound?
**A.** 0.961

**Q.** And the normalized growth (locus YHR013C, strain ard1, hits give low values)?
**A.** 1

**Q.** What about the normalized growth (locus YHR027C, strain rpn1, hits give low values) of the same compound?
**A.** 1.03

**Q.** And the normalized growth (locus YHR030C, strain SLT2, hits give low values)?
**A.** 1.01 and 1.05

**Q.** And the normalized growth (locus YHR079C, strain IRE1 (second series), hits give low values)?
**A.** 1.01

**Q.** What about the normalized growth (locus YHR079C, strain IRE1, hits give low values) of the same compound?
**A.** 1.05

**Q.** And the normalized growth (locus YHR094C, strain hxt1, hits give low values)?
**A.** 1.01

**Q.** And the normalized growth (locus YHR129C, strain ARP1, hits give low values)?
**A.** 1

**Q.** What about the normalized growth (locus YHR142W, strain chs7, hits give low values) of the same compound?
**A.** 1.05

**Q.** What about the normalized growth (locus YHR200W, strain rpn10, hits give low values) of the same compound?
**A.** 1

**Q.** And the normalized growth (locus YIL066C, strain RNR3, hits give low values)?
**A.** 1.01

**Q.** What about the normalized growth (locus YIL073C, strain SPO22, hits give low values) of the same compound?
**A.** 1.1

**Q.** What about the normalized growth (locus YIL125W, strain kgd1, hits give low values) of the same compound?
**A.** 1.01

**Q.** What about the normalized growth (locus YIR030C, strain dcg1, hits give low values) of the same compound?
**A.** 1.01

**Q.** And the normalized growth (locus YJL092W, strain hpr5, hits give low values)?
**A.** 0.995

**Q.** What about the normalized growth (locus YJL095W, strain BCK1 (second series), hits give low values) of the same compound?
**A.** 1.02

**Q.** What about the normalized growth (locus YJL095W, strain BCK1, hits give low values) of the same compound?
**A.** 1 and 1.03

**Q.** And the normalized growth (locus YJL115W, strain asf1, hits give low values)?
**A.** 1.01

**Q.** And the normalized growth (locus YJL129C, strain trk1, hits give low values)?
**A.** 1.04

**Q.** What about the normalized growth (locus YJL134W, strain LCB3, hits give low values) of the same compound?
**A.** 1

**Q.** And the normalized growth (locus YJL154C, strain vps35, hits give low values)?
**A.** 1

**Q.** What about the normalized growth (locus YJL164C, strain tpk1, hits give low values) of the same compound?
**A.** 1.04

**Q.** What about the normalized growth (locus YJL166W, strain qcr8, hits give low values) of the same compound?
**A.** 0.964

**Q.** What about the normalized growth (locus YJL168C, strain set2, hits give low values) of the same compound?
**A.** 1.01

**Q.** What about the normalized growth (locus YJL187C, strain SWE1 (second series), hits give low values) of the same compound?
**A.** 1.02

**Q.** What about the normalized growth (locus YJL187C, strain SWE1, hits give low values) of the same compound?
**A.** 0.998

**Q.** What about the normalized growth (locus YJR043C, strain POL32, hits give low values) of the same compound?
**A.** 0.995

**Q.** And the normalized growth (locus YJR066W, strain TOR1, hits give low values)?
**A.** 0.977

Reference: PubChem BioAssay AID1159580 (chemical genetic matrix, 2015)
